Compound in the assay: C#CCNC(=O)CCSSCCC(=O)NCCc1ccc(C=O)c(C=O)c1
The assay can be described thus: lysine labeling ratio R10:1 (500 µM / 50 µM probe), SILAC-ABPP in living cells; higher = lower intrinsic lysine reactivity toward the probe, active = 2 or less. Conditions: HeLa; probe concentrations 500 vs 50 µM. Summed up:
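In PBS at room temperature, living HeLa cells grown with SILAC light or heavy labels were treated with 50 µM or 500 µM of an alkyne-tagged, disulfide-linked lysine probe, with label swaps in both directions. Analysis was by LC-MS/MS on a TIMS-TOF Pro after click to biotin-azide, neutravidin capture and DTT release. For each lysine, R is the median across forward and reverse replicates of the filtered median high-probe/low-probe MS1 peptide ratio, capped at 20.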
Chain of UniProt P10586 (P10586 whole entry): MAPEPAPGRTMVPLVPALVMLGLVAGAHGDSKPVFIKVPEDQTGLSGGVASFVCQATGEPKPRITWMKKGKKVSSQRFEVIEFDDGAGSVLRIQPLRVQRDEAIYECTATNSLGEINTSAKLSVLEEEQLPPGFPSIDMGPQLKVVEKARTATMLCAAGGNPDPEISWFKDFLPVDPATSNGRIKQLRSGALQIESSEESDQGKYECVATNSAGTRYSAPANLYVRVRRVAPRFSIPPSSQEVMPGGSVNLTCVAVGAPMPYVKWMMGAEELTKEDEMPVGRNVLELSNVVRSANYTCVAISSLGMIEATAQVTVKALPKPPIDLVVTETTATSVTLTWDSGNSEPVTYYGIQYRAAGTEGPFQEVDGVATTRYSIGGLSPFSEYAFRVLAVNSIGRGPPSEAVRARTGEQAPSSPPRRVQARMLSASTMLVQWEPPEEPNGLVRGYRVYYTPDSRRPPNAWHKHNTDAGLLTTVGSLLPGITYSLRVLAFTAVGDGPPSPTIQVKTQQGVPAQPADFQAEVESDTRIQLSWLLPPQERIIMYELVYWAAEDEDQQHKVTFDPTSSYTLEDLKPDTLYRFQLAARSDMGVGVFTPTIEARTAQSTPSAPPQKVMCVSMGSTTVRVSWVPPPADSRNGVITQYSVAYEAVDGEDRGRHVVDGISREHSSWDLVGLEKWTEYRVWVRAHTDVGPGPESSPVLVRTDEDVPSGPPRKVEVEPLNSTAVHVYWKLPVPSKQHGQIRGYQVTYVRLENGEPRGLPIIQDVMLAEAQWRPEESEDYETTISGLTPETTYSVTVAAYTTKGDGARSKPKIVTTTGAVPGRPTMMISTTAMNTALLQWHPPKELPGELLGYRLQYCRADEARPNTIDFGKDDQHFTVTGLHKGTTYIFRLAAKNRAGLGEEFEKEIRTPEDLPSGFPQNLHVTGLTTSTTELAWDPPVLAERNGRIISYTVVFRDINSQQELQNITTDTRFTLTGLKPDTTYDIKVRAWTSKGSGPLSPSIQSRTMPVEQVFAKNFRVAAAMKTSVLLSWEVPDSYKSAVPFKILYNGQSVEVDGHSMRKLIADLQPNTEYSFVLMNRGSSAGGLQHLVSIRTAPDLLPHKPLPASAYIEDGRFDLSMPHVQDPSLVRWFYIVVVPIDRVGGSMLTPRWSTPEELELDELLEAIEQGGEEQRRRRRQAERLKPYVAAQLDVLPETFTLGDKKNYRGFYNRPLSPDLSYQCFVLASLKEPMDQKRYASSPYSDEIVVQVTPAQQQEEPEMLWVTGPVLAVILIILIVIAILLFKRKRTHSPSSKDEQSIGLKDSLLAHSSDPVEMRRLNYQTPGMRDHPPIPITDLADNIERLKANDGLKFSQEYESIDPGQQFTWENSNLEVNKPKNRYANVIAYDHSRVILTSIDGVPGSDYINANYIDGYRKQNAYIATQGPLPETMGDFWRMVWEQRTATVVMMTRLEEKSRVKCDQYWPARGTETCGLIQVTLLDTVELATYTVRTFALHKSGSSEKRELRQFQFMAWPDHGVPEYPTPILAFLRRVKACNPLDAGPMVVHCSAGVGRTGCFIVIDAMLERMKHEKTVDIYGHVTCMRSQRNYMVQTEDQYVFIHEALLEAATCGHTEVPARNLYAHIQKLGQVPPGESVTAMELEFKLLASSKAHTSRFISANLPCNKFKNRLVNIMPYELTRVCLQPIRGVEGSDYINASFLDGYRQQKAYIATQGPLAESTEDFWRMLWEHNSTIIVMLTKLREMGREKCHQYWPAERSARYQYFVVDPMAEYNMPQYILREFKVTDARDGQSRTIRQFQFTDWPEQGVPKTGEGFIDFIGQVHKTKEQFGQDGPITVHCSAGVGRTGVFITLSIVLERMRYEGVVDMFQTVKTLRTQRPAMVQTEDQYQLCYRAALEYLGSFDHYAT
Chain of UniProt Q13433 (Q13433 whole entry): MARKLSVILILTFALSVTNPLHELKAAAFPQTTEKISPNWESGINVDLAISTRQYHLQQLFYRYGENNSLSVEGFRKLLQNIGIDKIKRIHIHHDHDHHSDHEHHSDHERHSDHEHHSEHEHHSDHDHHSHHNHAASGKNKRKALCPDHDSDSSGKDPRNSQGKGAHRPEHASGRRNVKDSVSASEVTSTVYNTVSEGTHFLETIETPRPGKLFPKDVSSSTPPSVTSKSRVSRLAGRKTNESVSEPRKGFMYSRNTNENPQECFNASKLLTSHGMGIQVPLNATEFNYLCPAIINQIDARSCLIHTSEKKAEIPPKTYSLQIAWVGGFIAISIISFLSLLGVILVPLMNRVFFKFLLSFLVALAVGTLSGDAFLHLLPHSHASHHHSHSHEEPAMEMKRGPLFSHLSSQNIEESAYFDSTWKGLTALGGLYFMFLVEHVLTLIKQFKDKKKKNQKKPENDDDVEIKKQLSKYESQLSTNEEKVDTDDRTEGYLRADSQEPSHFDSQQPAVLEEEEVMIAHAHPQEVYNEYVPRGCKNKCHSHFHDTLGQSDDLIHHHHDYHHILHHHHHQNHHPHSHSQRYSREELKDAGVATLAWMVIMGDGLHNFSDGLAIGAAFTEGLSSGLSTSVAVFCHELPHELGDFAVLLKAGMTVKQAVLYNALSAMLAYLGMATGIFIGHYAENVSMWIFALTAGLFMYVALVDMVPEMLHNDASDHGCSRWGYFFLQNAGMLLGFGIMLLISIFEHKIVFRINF
Chain of UniProt P02786 (P02786 whole entry, looked up): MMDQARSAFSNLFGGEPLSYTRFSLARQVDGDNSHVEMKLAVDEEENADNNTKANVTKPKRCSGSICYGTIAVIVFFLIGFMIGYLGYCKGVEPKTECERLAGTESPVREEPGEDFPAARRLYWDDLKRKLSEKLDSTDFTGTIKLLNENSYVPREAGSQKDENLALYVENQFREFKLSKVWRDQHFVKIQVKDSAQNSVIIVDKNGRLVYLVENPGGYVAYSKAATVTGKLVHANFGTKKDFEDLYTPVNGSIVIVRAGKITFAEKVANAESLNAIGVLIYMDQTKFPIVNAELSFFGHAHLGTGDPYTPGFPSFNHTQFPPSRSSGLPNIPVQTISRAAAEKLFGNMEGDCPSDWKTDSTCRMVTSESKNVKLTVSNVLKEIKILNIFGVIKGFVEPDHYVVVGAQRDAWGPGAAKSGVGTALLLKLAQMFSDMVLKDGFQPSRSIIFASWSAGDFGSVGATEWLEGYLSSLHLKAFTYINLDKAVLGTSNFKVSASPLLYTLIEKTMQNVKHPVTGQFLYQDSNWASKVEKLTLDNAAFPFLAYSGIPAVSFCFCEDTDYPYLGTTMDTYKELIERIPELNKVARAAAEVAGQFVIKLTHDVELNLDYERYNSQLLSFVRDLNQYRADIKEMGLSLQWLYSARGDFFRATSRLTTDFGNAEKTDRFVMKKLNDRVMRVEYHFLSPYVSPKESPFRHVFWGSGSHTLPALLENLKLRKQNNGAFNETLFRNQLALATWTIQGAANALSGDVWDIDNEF
Chain of UniProt Q8TCT9 (Q8TCT9 whole entry): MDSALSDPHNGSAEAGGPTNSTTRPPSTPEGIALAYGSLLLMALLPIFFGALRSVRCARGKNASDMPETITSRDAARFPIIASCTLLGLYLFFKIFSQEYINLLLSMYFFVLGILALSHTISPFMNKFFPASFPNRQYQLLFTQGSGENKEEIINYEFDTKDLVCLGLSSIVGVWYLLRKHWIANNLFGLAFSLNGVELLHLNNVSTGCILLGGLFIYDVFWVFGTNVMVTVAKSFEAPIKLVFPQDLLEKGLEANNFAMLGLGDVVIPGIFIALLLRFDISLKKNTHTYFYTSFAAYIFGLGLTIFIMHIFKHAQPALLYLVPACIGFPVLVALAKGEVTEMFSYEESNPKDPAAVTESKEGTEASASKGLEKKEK
Chain of UniProt P61006 (P61006 whole entry): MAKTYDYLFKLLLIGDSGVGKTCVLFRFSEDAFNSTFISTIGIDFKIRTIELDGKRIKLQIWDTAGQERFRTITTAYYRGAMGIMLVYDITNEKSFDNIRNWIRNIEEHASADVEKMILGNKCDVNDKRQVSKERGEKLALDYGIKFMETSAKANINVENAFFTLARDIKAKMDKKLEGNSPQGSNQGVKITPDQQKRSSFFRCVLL
Chain of UniProt P01008 (P01008 whole entry): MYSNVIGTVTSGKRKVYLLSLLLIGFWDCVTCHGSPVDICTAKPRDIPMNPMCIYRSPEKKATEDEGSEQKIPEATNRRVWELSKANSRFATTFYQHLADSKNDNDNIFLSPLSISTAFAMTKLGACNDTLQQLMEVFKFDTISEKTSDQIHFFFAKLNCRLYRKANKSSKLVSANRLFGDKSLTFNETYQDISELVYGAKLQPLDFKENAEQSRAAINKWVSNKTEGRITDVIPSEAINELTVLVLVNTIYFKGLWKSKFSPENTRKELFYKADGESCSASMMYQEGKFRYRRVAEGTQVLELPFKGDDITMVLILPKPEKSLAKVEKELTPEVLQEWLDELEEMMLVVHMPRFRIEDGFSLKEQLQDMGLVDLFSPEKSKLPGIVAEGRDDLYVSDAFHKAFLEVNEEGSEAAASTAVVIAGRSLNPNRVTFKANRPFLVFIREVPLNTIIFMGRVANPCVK
Chain of UniProt P10599 (P10599 whole entry): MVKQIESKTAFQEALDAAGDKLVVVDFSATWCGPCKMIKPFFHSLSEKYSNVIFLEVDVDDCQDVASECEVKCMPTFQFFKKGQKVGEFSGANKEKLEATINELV
Chain of UniProt P02656 (P02656 whole entry): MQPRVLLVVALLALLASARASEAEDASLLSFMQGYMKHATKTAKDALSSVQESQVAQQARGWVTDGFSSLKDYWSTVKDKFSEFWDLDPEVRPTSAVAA
Chain of UniProt Q9BV40 (Q9BV40 whole entry): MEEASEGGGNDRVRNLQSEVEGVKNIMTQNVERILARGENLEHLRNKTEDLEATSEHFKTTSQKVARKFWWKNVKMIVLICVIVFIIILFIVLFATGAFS
Chain of UniProt P16949 (P16949 whole entry): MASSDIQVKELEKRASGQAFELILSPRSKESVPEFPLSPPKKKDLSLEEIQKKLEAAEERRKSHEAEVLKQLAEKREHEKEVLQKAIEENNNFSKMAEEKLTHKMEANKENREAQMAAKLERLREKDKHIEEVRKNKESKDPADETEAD
Consider “NSUN2 (lysine site: K28) (UniProt Q08J23)”, for which the “lysine labeling ratio R10:1” value was 2.49 (inactive).
Then “PLXNB2 (lysine site: K941) (UniProt O15031)”, with 2.31 (inactive).
Then “HSPD1 (lysine site: K96) (UniProt P10809)”, with 3.85 (inactive); and “TLN1 (lysine site: K1544) (UniProt Q9Y490)”, with 1.54 (active); and “PTPRF (lysine site: K204) (UniProt P10586)”, with 4.93 (inactive).
Consider “SERPINC1 (lysine site: K260) (UniProt P01008)”, for which the “lysine labeling ratio R10:1” value is 5.6 (inactive).
As for “RPL4 (lysine site: K259) (UniProt P36578)”, the figure is 1.88 (active); as for “HSPA8 (lysine site: K71) (UniProt P11142)”, 2.62 (inactive); as for “LAMB1 (lysine site: K1579) (UniProt P07942)”, 2.82 (inactive).
Then “CDH13 (lysine site: K178) (UniProt P55290)”, with 7.63 (inactive); and UniProt P08727 (lysine site: K118), with 3.16 (inactive); and “TFRC (lysine site: K672) (UniProt P02786)”, with 3 (inactive).
With “ITGA5 (lysine site: K943) (UniProt P08648)”, the “lysine labeling ratio R10:1” value was 2.54 (inactive).
Regarding “VAMP8 (lysine site: K64) (UniProt Q9BV40)”, the “lysine labeling ratio R10:1” value was 2.52 (inactive).
Consider “PTGFRN (lysine site: K752) (UniProt Q9P2B2)”, for which the “lysine labeling ratio R10:1” value is 3.57 (inactive).
As for “SEMA3C (lysine site: K570) (UniProt Q99985)”, the figure is 8.1 (inactive).
UniProt P62829 (lysine site: K74): the “lysine labeling ratio R10:1” value is 3.78 (inactive).
Regarding “HM13 (lysine site: K61) (UniProt Q8TCT9)”, the “lysine labeling ratio R10:1” value is 1.69 (active).
Take “STMN1 (lysine site: K53) (UniProt P16949)”: the “lysine labeling ratio R10:1” value is 1.68 (active).
“CLU (lysine site: K322) (UniProt P10909)”: the “lysine labeling ratio R10:1” value is 1.38 (active).
For the target “MET (lysine site: K725) (UniProt P08581)”, the “lysine labeling ratio R10:1” value was 0.656 (active).
As for “RPL4 (lysine site: K182) (UniProt P36578)”, the figure is 1.85 (active).
As for “ITGA1 (lysine site: K546) (UniProt P56199)”, the figure is 0.96 (active); as for UniProt P25705 (lysine site: K194), 1.81 (active); as for “SLC39A10 (lysine site: K317) (UniProt Q9ULF5)”, 6.58 (inactive).
Regarding “RPLP0 (lysine site: K106) (UniProt P05388)”, the “lysine labeling ratio R10:1” value was 0.868 (active).
For UniProt Q8WXI7 (lysine site: K13246), the “lysine labeling ratio R10:1” value is 5.01 (inactive).
Consider UniProt P21589 (lysine site: K67), for which the “lysine labeling ratio R10:1” value was 2.8 (inactive).
Then “CCT5 (lysine site: K514) (UniProt P48643)”, with 2.42 (inactive).
Then TXN (lysine site: K96) (UniProt P10599), with 2.11 (inactive); and “PTPRF (lysine site: K1103) (UniProt P10586)”, with 7.4 (inactive).
“RAB8A (lysine site: K197) (UniProt P61006)”: the “lysine labeling ratio R10:1” value is 2.44 (inactive).
Then UniProt P62701 (lysine site: K106), with 2.28 (inactive); and “SPTBN1 (lysine site: K1421) (UniProt Q01082)”, with 3.37 (inactive).
On to “APOC3 (lysine site: K44) (UniProt P02656)”, for which the “lysine labeling ratio R10:1” value was 3.68 (inactive).
Then “CDCP1 (lysine site: K396) (UniProt Q9H5V8)”, with 0.987 (active).
Then UniProt P08240 (lysine site: K220), with 2.1 (inactive).
As for “RPL28 (lysine site: K135) (UniProt P46779)”, the figure is 3.84 (inactive).
As to UniProt Q9UHN6 (lysine site: K1220), the “lysine labeling ratio R10:1” value was 2.87 (inactive).
As for “SLC39A6 (lysine site: K156) (UniProt Q13433)”, the figure is 3.23 (inactive).

The values are drawn from the supplement of paper PMC11001985.
